# Screening data deposited in PubChem BioAssay by several laboratories.
# FGF22 binding = shifts melting point of recombinant human FGF22. 1.5% of 340,000 active. activity (Tm shift, normalised), % at 9.99 µM. AID 651658. recombinant FGF22 thermal shift, SYPRO orange fluorescence; percent of sucrose octasulfate shift, DMSO zero;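 active = mean Tm shift, scaled 0 neutral to 100 positive control, at about 1.3% or above, every replicate too, limit read from the data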
# Target sequence (Q9HCT0 whole entry, looked up): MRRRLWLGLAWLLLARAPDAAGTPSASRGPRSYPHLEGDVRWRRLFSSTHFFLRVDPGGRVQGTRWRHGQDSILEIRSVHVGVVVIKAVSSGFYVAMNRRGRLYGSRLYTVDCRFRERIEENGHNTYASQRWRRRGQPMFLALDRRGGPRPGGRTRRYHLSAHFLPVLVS
# KLK7 zymogen act = activates the human kallikrein-7 zymogen; P49862; purified proKLK7, EDANS-DABCYL substrate fluorescence; 100% is mature enzyme control, 0% vehicle; activation, % at 7 µM; 0.9% of 370,000 active;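 active = activation above the mean of all tested compounds plus 3 SD, computed per campaign excluding outliers beyond control limits, cut at about 13% in these data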
# Target sequence (P49862 whole entry, looked up): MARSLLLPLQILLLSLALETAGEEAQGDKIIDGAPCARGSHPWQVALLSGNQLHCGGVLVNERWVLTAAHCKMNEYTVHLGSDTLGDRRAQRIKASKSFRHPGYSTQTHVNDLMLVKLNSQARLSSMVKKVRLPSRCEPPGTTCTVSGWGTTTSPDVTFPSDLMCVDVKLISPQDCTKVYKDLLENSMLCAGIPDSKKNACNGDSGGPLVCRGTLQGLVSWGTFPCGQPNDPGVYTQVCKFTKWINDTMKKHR
# ADAM17 inh = ADAM17 inhibition, QFRET primary screen | inhibition, % at 6.95 µM | recombinant ADAM17, EDANS/DABCYL FRET peptide cleavage | P78536 | 0.83% of 370,000 active;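 active = inhibition above the mean of compounds lying between control limits plus 3 SD, set per campaign, cut at about 8.5% in these data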;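 note: 0% = DMSO-only wells as the low control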
# ADAM10 inh = ADAM10 inhibition, QFRET primary screen | O14672 | recombinant ADAM10, EDANS/DABCYL FRET peptide cleavage, 3 h | inhibition, % at 7 µM | 0.62% of 370,000 active;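 active = inhibition above a per-campaign cutoff equal to the mean of compounds falling between control-based bounds plus 3 SD, cut at about 20% in these data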;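 note: 0% = DMSO wells while the 100% control is not disclosed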
# rRNA inh HTS = inhibits bacterial ribosomal RNA function over humanized ribosomes; E. coli WT GFP vs humanized-ribosome RFP mutants, fluorescence, 24 h; active compounds read low; DMSO median 0, no signal -100; GFP signal change (wild-type ribosome), % (no concentration beside the values); 1.6% of 350,000 active; AID 720706;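 active = significant combined selectivity score with lowered wild-type GFP, culture density cut under 30%, mutant RFP and density less affected; inactive = any of these conditions unmet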
# ADAM10 counter = inhibits human ADAM10 in ADAM17 exosite counter-screen; recombinant ADAM10, EDANS/DABCYL FRET peptide cleavage, 3 h; shares compounds with ADAM17 inh; 47% of 2,900 active; inhibition, % at 6.95 µM;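 active = mean inhibition over the triplicate runs exceeds the activity threshold set in the earlier primary screen, cut at about 20% in these data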;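 note: 0% = DMSO wells and 100% = marimastat wells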
# ADAM17 confirm = human ADAM17 inhibition, confirmation | shares compounds with ADAM17 inh | recombinant ADAM17, EDANS/DABCYL QFRET peptide cleavage | inhibition, % at 6.95 µM | 65% of 2,900 active;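 active = mean inhibition across replicates above the hit cutoff set in the primary screen, cut at about 8.5% in these data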;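 note: 0% = DMSO wells and 100% = marimastat wells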
# An asterisk follows results filed as active; i = inactive; / = no result shown. This is a sample that favours compounds with a hit; in the whole collection about 3.8% have one here.
SMILES,FGF22 binding,KLK7 zymogen act,ADAM17 inh,ADAM10 inh,rRNA inh HTS,ADAM10 counter,ADAM17 confirm
COc1ccc2c3c([nH]c2c1)[C@@H](CO)N(C(=O)C1CCC1)CC31CCN(S(C)(=O)=O)CC1,0,/,/,/,-1,/,/
CC(C)(C)c1ccc(C2(C)NC(=O)N(CC(=O)c3ccc[nH]3)C2=O)cc1 (centres undefined),0,0,11*,15,4,4,3
Nc1[nH]c(C(=O)c2ccccc2)c(-c2cc(F)ccc2Br)c1C(=O)NCCc1c[nH]c2ccccc12,0,0,10*,13,/,26*,16*
CSc1nc2ccc(NS(=O)(=O)c3cccc(Cl)c3Cl)cc2s1,0,1,9.7*,20,-38,14,10*
C[C@@H]1CN([C@@H](C)CO)C(=O)c2cc(NC(=O)Nc3ccc(C(F)(F)F)cc3)ccc2O[C@@H]1CN(C)S(=O)(=O)c1ccc(F)cc1,0,/,/,/,4,/,/
CN(CC(=O)Nc1cccc(F)c1)C(=O)c1cn(-c2ccccc2)nc1-c1ccc(Cl)cc1,0,-1,9.4*,18,-10,28*,17*
CC(=O)Nc1ccc(SC[C@H](CC(C)C)N2CCN(CCc3ccccc3)CCC2=O)cc1,0,0,9.0*,6,0,-9,-1
CC(=O)NN1C(=O)c2ccccc2NC1c1ccccc1O (centres undefined),0,-1,-261,i,18,/,/
CCOc1ccc(CCN2C(=S)N([C@@H](CC(C)C)CN3CCCC3CN3C(=S)NC[C@@H]3Cc3ccc(O)cc3)C[C@@H]2Cc2ccccc2)cc1 (some centres undefined),0,0,3,1,4,/,/
CCCSc1ccc([C@@H]2[C@H]3C(=O)N(CC)C(=O)[C@H]3[C@]3(C(=O)OC)CCCN23)cc1,0,0,13*,10,-5,3,3
COc1ccccc1N(Cc1ccccc1)S(=O)(=O)c1cccc(C(=O)Nc2cc(C)ccn2)c1,0,0,9.0*,17,1,13,8
COc1ccccc1C#Cc1ccc2c(c1)[C@@H]1[C@@H](CCN1C(=O)CN1CCOCC1)[C@H](CO)N2,0,/,/,/,-2,/,/
Cc1ccc(S(=O)(=O)N2C[C@H]3C(=O)C[C@@H](c4ccccc4)N(S(=O)(=O)c4ccc(C)cc4)[C@H]3C[C@H]2c2cccc3ccccc23)cc1,0,0,11*,7,7,18,13*
CC(=O)N(C)C[C@H]1Oc2ncc(C3=CCCC3)cc2C(=O)N([C@@H](C)CO)C[C@H]1C,0,/,/,/,6,/,/
CCC(CC)C(=O)Nc1cccc(C(=O)Nc2ccc(S(=O)(=O)Nc3ccc(C)cc3)cc2)c1,/,0,8.8*,18,/,22*,17*
O=C(C[C@H]1C=C[C@H](NC(=O)c2ccc3c(c2)OCO3)[C@H](CO)O1)NCc1ccc(F)cc1,/,/,/,/,2,/,/
COc1ccc(C(=O)N2C[C@H]3[C@@H](c4ccccc42)[C@H](CO)N3C(=O)c2ccc(F)cc2)cc1,0,/,/,/,2,/,/
COc1cc(/C=C(\C#N)c2ccccn2)ccc1OCc1ccccc1,0,0,9.4*,0,-16,9,16*
CCC(C)(C)n1nnnc1C(c1ccc(C)cc1)N(Cc1ccco1)Cc1cccs1 (centres undefined),/,0,9.4*,13,/,7,5
O=C(O)c1ccccc1C(=O)Nc1cc(C(F)(F)F)ccc1N1CCCC1,0,1,10*,2,1,8,4
C[C@H](CO)N1C[C@H](C)[C@H](CN(C)C(=O)C2CCCCC2)Oc2ncc(C#CC(C)(C)O)cc2C1=O,/,/,/,/,6,/,/
COc1cccc(NC(=O)N(C)C[C@@H]2Oc3ncc(C#Cc4ccc(F)cc4)cc3C(=O)N([C@@H](C)CO)C[C@@H]2C)c1,0,/,/,/,-7,/,/
COc1cc2cc(Br)cc(Br)c2nc1C,/,0,10*,13,/,21*,13*
CCc1cc2c(nc1CC)CCCN2S(=O)(=O)c1ccc(OC)cc1,0,0,11*,5,-43,2,6
COc1ccc(C(=O)NN)cc1,0,0,1,3,12,/,/
SMILES,FGF22 binding,KLK7 zymogen act,ADAM17 inh,ADAM10 inh,rRNA inh HTS,ADAM10 counter,ADAM17 confirm
Cc1cccc(-n2c(Cc3ccccc3)nnc2SCC(=O)N2CCOCC2)c1,/,0,12*,15,-16,-2,3
COc1cccc(C#Cc2ccc([C@@H]3[C@H]4CN(S(=O)(=O)c5ccccc5C)CC(=O)N4[C@H]3CO)cc2)c1,0,/,/,/,2,/,/
CC1=C(C(=O)OCCNC(=O)c2ccccc2O)C(c2ccccc2[N+](=O)[O-])C(C(=O)OCC2CCCO2)=C(C)N1 (centres undefined),/,0,13*,15,/,16,7
CO[C@H]1CN(C)C(=O)c2ccc(NC(=O)Cc3ccccc3)cc2OC[C@H](C)N(C(=O)c2ccccc2F)C[C@H]1C,0,/,/,/,4,/,/
NC(=O)C1CCN(c2ncccc2[N+](=O)[O-])CC1,0,1,-4,2,13,/,/
Cc1cnc(C(=O)N2CCc3c([nH]c4ccccc34)C2c2ccc(F)cc2)cn1 (centres undefined),0,1,2,6,-4,/,/
O=C(OCCOc1cccc(Cl)c1)c1cc(S(=O)(=O)N2CCOCC2)ccc1F,0,0,10*,6,-14,12,6
CN1C(=O)c2cc(NC(=O)C3CC3)ccc2OC[C@H]2O[C@@H](CC(=O)NCCN3CCCC3)CC[C@H]21,0,/,/,/,3,/,/
Cc1ccc(S(=O)(=O)Nc2ccc3c(c2)C(=O)N([C@@H](C)CO)C[C@@H](C)[C@H](CN(C)C(=O)Nc2ccc4c(c2)OCO4)O3)cc1,/,/,/,/,-1,/,/
CCN1C(=O)[C@@H]2[C@@H](c3ccc(SC4CCCCC4)c(OC)c3)N3CCCC[C@@]3(C(=O)OC)[C@@H]2C1=O,0,0,-1,2,22,/,/
O=C(C[C@@H]1CC[C@@H](NC(=O)c2ccccc2)[C@H](CO)O1)NCc1ccc(Oc2ccccc2)cc1,0,/,/,/,-7,/,/
CN(C)CC(=O)Nc1ccc2c(c1)[C@@H]1C[C@H](CC(=O)N3CCc4ccccc4C3)O[C@@H](CO)[C@@H]1O2,0,/,/,/,2,/,/
CCOC(=O)C1=CCN(S(=O)(=O)c2ccccc2C)C1c1ccc(Cl)c(Cl)c1 (centres undefined),0,1,13*,16,-2,11,7
Cc1ccc2c(CN3CCN(CCO)CC3)cc(=O)oc2c1C,/,0,-4,-6,/,/,/
CCN(CC)c1ccc(NC(=O)CSc2nc3ccccc3c(=O)n2-c2cc(S(=O)(=O)N(C)C)ccc2C)cc1,/,-1,10*,19,/,21*,15*
